Screen size: about 100,000 compounds; about 770 (0.77%) were called active. This is one part of a sample in which actives are shown more often than they occur. A number with no mark means an inactive call. Rule as the data show it: active = inhibition above about 50%; inactive = the rest.
Biological target: Gag-Pol polyprotein (Human immunodeficiency virus type 1 group M subtype B (isolate HXB2)) (UniProt P04585)
Assay: RNase H inhibition, HIV 1 Gag Pol polyprotein, FRET biochemical assay, screening (AID 372)
Details: HIV-1 RT RNase H, FRET RNA/DNA substrate fluorescence; at 10 µM; active compounds read high

Compared with `O=C(COc1cccc(Cl)c1)N/N=C\c1ccc(O)cc1`, `O=C(COc1ccc(Cl)cc1Cl)Nc1ccccc1F` is higher in inhibition: 1% for the first, 27% for the second.

Compared with `Cc1ccc2nc(-c3c(-c4ccccc4)c4cc(C)ccc4[nH]c3=O)cc(-c3ccccc3)c2c1`, `O=C1C(=O)N(c2nc3ccccc3s2)C(c2ccccc2F)/C1=C(/O)c1ccccc1` (stereo not drawn) is lower in inhibition: 31% for the first, 8% for the second.

First: Cc1ccc(N2C(=O)c3ccccc3C2=O)cc1C
Second: Cc1ccccc1N1C(=O)c2cccnc2C1=O
The inhibition of the first is lower: 5% for the first, 22% for the second.

Compared with `COc1ccccc1/C=C1/C(=O)N(c2ccc(Cl)c(Cl)c2)N=C1C`, `O=C(COc1ccc(Br)cc1Cl)Nc1ccccc1Cl` is higher in inhibition: 3% for the first, 31% for the second.

Going from `CCCC(=O)N(c1ccc(N(C(=O)CCC)S(=O)(=O)c2ccccc2)cc1)S(=O)(=O)c1ccccc1` to `O=C(COc1ccc(/C=N/NS(=O)(=O)c2ccccc2)cc1)Nc1ccc(F)cc1`, the inhibition rises from 1% to 4%.

First: O=C(NC(=S)Nc1ccc2oc(-c3cccc(Cl)c3)nc2c1)c1ccc(F)cc1
Second: O=C(NC(=S)Nc1ccc2oc(-c3ccc(F)cc3)nc2c1)c1ccc(Cl)cc1
The inhibition of the first is higher: 18% for the first, 0% for the second.

Compared with `O=C(NC(=S)Nc1ccc2oc(-c3cc(Cl)ccc3Cl)nc2c1)c1ccc(F)cc1`, `O=C(NC(=S)Nc1ccc2oc(-c3ccc(Cl)cc3Cl)nc2c1)c1ccc(F)cc1` is lower in inhibition: 19% for the first, 17% for the second.

Going from `Cc1ccc(-c2nc3cc(Cl)cc(Cl)c3o2)cc1N` to `Nc1ccc(-c2nc3cc(Cl)cc(Cl)c3o2)cc1`, the inhibition rises from 0% to 22%.

Compared with `O=C(NC(=S)Nc1cccc(-c2nc3cc(Cl)ccc3o2)c1)c1ccc(Br)cc1`, `O=C(NC(=S)Nc1ccc(-c2nc3cc(Cl)ccc3o2)cc1)c1ccc(F)cc1` is lower in inhibition: 9% for the first, 8% for the second.

Compared with `CC(=O)Nc1nc2c(s1)C(=O)NCCC2`, `Cc1cccc(C(=O)NN=C2CCCCC2)c1` is higher in inhibition: 5% for the first, 7% for the second.

First: Cn1c2ccccc2c2nnc(SCCN3CCOCC3)nc21
Second: O=[N+]([O-])c1ccc(N2CCOCC2)cc1Sc1cccc2cccnc12
The inhibition of the first is lower: 0% for the first, 24% for the second.

Compared with `O=Cc1ccc(OCc2ccc([N+](=O)[O-])cc2)cc1`, `COc1ccc(/C=C2/Sc3ccccc3C2=O)cc1` is lower in inhibition: 16% for the first, 5% for the second.

Compared with `Cc1ccc(S(=O)(=O)N2CCC(CN3C(=O)c4cccc5cccc(c45)C3=O)CC2)cc1`, `O=C(Nc1ccc(S(=O)(=O)N2CCOCC2)cc1)c1ccccc1Cl` is lower in inhibition: 25% for the first, 0% for the second.

First: Cc1cc(C)n(S(=O)(=O)c2ccc(Cl)c(Cl)c2Cl)n1
Second: O=S(=O)(c1cc(Cl)ccc1Cl)n1ccnc1
The inhibition of the first is higher: 23% for the first, 0% for the second.

First: CCCC1(CCC)NC(=S)N(c2nc3ccccc3s2)N1
Second: Cc1ccccc1OCC(=O)Nc1ccc(O)c(-c2nc3ccccc3s2)c1
The inhibition of the first is lower: 7% for the first, 14% for the second.

Going from `COc1ccc(N(CC(=O)NCc2ccccn2)S(=O)(=O)c2ccccc2[N+](=O)[O-])c(OC)c1` to `COc1ccc(C)cc1NC(=O)COc1cccc2ccccc12`, the inhibition rises from 4% to 21%.

Going from `O=C(/C=C/c1cccs1)c1ccc(C(=O)/C=C/c2cccs2)cc1` to `O=C(NC(=S)Nc1cccc(-c2nc3ccccc3s2)c1)c1cccs1`, the inhibition falls from 13% to 7%.

Compared with `O=C(/C=C/c1ccc(F)cc1)Nc1cccc2cccnc12`, `COC(=O)c1ccc(/C=C2\N=C(c3ccc(F)cc3)OC2=O)cc1` is lower in inhibition: 7% for the first, 0% for the second.

Going from `O=C(NC(=S)Nc1cccc(-c2nc3cc(Cl)cc(Cl)c3o2)c1)c1ccccc1Cl` to `O=C(NC(=S)Nc1cccc(-c2nc3cc(Cl)cc(Cl)c3o2)c1)c1ccc(Cl)cc1`, the inhibition falls from 19% to 11%.

Going from `O=C(NC(=S)Nc1ccc(O)c(-c2nc3ccccc3o2)c1)c1ccc([N+](=O)[O-])cc1` to `O=C(Nc1ccc(O)c(-c2nc3ccccc3o2)c1)c1ccc(F)cc1`, the inhibition falls from 9% to 6%.

First: CCOC(=O)c1ccc(-c2ccc(/C=N/O)o2)cc1
Second: Cc1ccc(-c2n[nH]c(=S)n2N=Cc2ccccc2OCC(=O)O)cc1
The inhibition of the first is lower: 0% for the first, 12% for the second.

Going from `COC(=O)C1=C(C)NC2=C(C(=O)CC(c3ccc(OC)cc3)C2)C1c1cccc(OC)c1OC` (stereo not drawn) to `COc1ccc(C2CC(C(F)(F)F)n3nc(C(=O)Nc4cc(OC)c(Cl)cc4OC)c(Cl)c3N2)cc1` (stereo not drawn), the inhibition rises from 11% to 14%.

Compared with `Cc1ccc2nc(-c3ccc(Cl)c(NC(=S)NC(=O)c4ccccc4C)c3)oc2c1`, `Cc1ccc(-c2nc3ccccc3o2)cc1NC(=S)NC(=O)c1ccccc1C` is lower in inhibition: 42% for the first, 12% for the second.

Compared with `O=C(NC(=S)Nc1cc(-c2nc3ccccc3o2)ccc1Cl)c1ccccc1Br`, `COc1ccccc1C(=O)NC(=S)Nc1cc(-c2nc3ccccc3o2)ccc1C` is higher in inhibition: 9% for the first, 10% for the second.

Going from `O=C(NC(=S)Nc1ccc(Cl)cn1)c1cccc(F)c1` to `O=C(NC(=S)Nc1ccc(O)c(-c2nc3ccccc3s2)c1)c1ccc(F)cc1`, the inhibition rises from 13% to 46%.

Compared with `Cc1ccc2nc(-c3ccc(Cl)cc3)cn2c1`, `CCc1ccccc1N/C=C(\C#N)c1nc(-c2ccc(Cl)cc2)cs1` is higher in inhibition: 5% for the first, 8% for the second.

Compared with `O=C(Nc1c(C(=O)Nc2ccc(Br)cc2)cnn1-c1ccccc1)c1ccco1`, `O=C(COc1ccc(Cl)cc1Cl)Nc1ccc(-c2ccccc2)cc1` is lower in inhibition: 8% for the first, 7% for the second.

Going from `O=C(Nc1ccc(S(=O)(=O)N2CCCCCC2)cc1)c1ccc(Cl)cc1Cl` to `CCC(=O)Nc1ccc(NC(=O)COc2ccc(Cl)cc2Cl)cc1`, the inhibition rises from 8% to 27%.

Going from `CC(C)NS(=O)(=O)c1ccc(Br)cc1` to `COc1ccc2nc(N/C(N)=N/S(=O)(=O)c3ccc(C)cc3)nc(C)c2c1`, the inhibition rises from 0% to 5%.

Going from `CC1=C(C#N)C(=O)NC(=O)/C1=C\c1ccc(-c2cccc(Cl)c2)o1` to `CC(=O)c1cccc(-c2ccc(/C=C3\C(=O)NC(=O)C(C#N)=C3C)o2)c1`, the inhibition rises from 33% to 43%.

First: Cc1ccc(-c2ccc(C=C3C(=O)NC(=O)NC3=O)o2)c([N+](=O)[O-])c1
Second: O=C1NC(=S)NC(=O)C1=Cc1ccc(-c2ccc(Cl)cc2[N+](=O)[O-])o1
The inhibition of the first is lower: 14% for the first, 42% for the second.

Compared with `Cc1cc(-c2ccc(C=C3C(=O)N(C)C(=O)N(C)C3=O)o2)c([N+](=O)[O-])cc1C`, `Cc1cc(-c2ccc(/C=C3/C(=O)NN(c4ccc(F)cc4)C3=O)o2)c([N+](=O)[O-])cc1C` is lower in inhibition: 6% for the first, 5% for the second.

Going from `C=CCN1C(=O)/C(=C/c2cc(C)n(-c3ccc(C(=O)O)cc3C)c2C)C(=O)NC1=S` to `Cc1ccccc1N1C(=O)/C(=C/c2cccn2-c2ccc(Br)cc2)C(=O)NC1=S`, the inhibition rises from 6% to 20%.

Compared with `Cc1cc(Br)cc(C)c1NC(=O)c1cccnc1`, `Cc1cc(=O)[nH]c(N/N=C/c2cccnc2)n1` is lower in inhibition: 2% for the first, 0% for the second.

First: CCOC(=O)CNC1=C([N+](=O)[O-])C(=O)CC(C)(C)C1
Second: CCOc1ccc(N(CC(=O)NCCSCc2ccc(C)cc2)S(C)(=O)=O)cc1
The inhibition of the first is lower: 0% for the first, 16% for the second.

Going from `C=CCn1cc(/C=c2\sc3n(c2=O)C(c2ccc(SC)cc2)C(C(=O)OCC)=C(C)N=3)c2ccccc21` (stereo not drawn) to `CC(=O)Oc1ccc2c(=O)c(-c3nc4ccccc4[nH]3)c(C)oc2c1`, the inhibition falls from 24% to 3%.

Going from `O=C(COc1ccc(Cl)cc1Cl)Nc1ccc(-c2nc3ccccc3s2)c(O)c1` to `Cc1ccc(C(=O)NC(=S)Nc2ccc(O)c(-c3nc4ccccc4s3)c2)cc1`, the inhibition rises from 27% to 37%.

`C#CCSc1nncn1C(=O)/C=C/c1ccco1` and `O=C(NC(=S)Nc1ccc(O)c(-c2nc3ccccc3s2)c1)c1cccs1` are the same in inhibition: 19% for the first, 19% for the second.

Compared with `CCCCNCCCCCOc1ccccc1C(C)C`, `COc1cccc(OCCCCOc2ncnc3ccccc23)c1` is higher in inhibition: 5% for the first, 10% for the second.

First: O=C(COc1ccc(Cl)cc1Br)Nc1ccc2c(c1)OCCO2
Second: O=C(COc1ccc(Br)cc1Cl)Nc1ccc2c(c1)OCO2
The inhibition of the first is higher: 36% for the first, 18% for the second.

With `Cc1ccc(N2C(=O)c3cccnc3C2=O)cc1C` the inhibition was 50% (active).
`O=C(NC(=S)Nc1ccc2oc(-c3ccc(Cl)cc3)nc2c1)c1ccc(F)cc1` was tested, and the inhibition was 57% (active).
With `Nc1cccc(-c2nc3cc(Cl)cc(Cl)c3o2)c1` the inhibition was 55% (active).
In the case of `O=C(NC(=S)Nc1ccc(Cl)c(-c2nc3cc(Cl)ccc3o2)c1)c1ccc(F)cc1`, the inhibition was 53% (active).
`O=C(NC(=S)Nc1cccc(-c2nc3cc(Cl)ccc3o2)c1)c1ccc(F)cc1` was tested, and the inhibition was 57% (active).
`O=C(NC(=S)Nc1ccc(O)c(-c2nc3ccccc3o2)c1)c1ccc(F)cc1` was tested, and the inhibition was 56% (active).
With `O=C(NC(=S)Nc1cccc(-c2nc3cc(Cl)cc(Cl)c3o2)c1)c1cccc(F)c1` the inhibition was 58% (active).
With `Cc1ccccc1C(=O)NC(=S)Nc1cc(-c2nc3ccccc3o2)ccc1Cl` the inhibition was 53% (active).
With `COc1ccc(-c2nc3ccccc3o2)cc1NC(=S)NC(=O)c1ccccc1C` the inhibition was 53% (active).
With `O=C(Nc1ccc(S(=O)(=O)N2CCCCC2)cc1)c1ccccc1Cl` the inhibition was 57% (active).
In the case of `CC1=C(C#N)C(=O)NC(=O)/C1=C\c1ccc(-c2cc(C)c(C)cc2[N+](=O)[O-])o1`, the inhibition was 56% (active).
For `CC1=C(C#N)C(=O)NC(=O)/C1=C\c1ccc(-c2ccc(Cl)c(Cl)c2)o1`, the inhibition was 50% (active).
With `O=C(COc1ccc(Cl)cc1Cl)Nc1ccc(O)c(-c2nc3ccccc3s2)c1` the inhibition was 61% (active).
For `O=C(COc1ccc(Cl)cc1Cl)Nc1ccc(NC(=O)COc2ccc(Cl)cc2Cl)cc1`, the inhibition was 52% (active).
In the case of `O=C(COc1ccc(Br)cc1Cl)Nc1ccccc1F`, the inhibition was 51% (active).
With `O=C(NC(=S)Nc1ccc(O)c(-c2nc3ccccc3s2)c1)c1ccc(Cl)cc1` the inhibition was 54% (active).
`O=C(NC(=S)Nc1ccc(-c2nc3ccccc3s2)c(O)c1)c1cccs1` was tested, and the inhibition was 56% (active).
For `O=C(COc1ccc(Br)cc1Cl)Nc1ccc2c(c1)OCCO2`, the inhibition was 50% (active).

Source: PubChem BioAssay AID372 (MTDP, 2006)
